The text below walks through data of PubChem BioAssay (NCI).

Molecules are shown by their SMILES. Compounds without any hit were thinned out: in the full panel of roughly 83,000, 20% have a hit.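 96-well plates, one dose, 48 hours. Percent growth reported; active if below 10.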 Unmarked numbers belong to inactive results. Activity calls are given as the source filed them.

Test in all cases: NCI-60 one-dose screen, 48 h (100 = growth as untreated, 0 = no growth, -100 = all killed)
Holding throughout (conditions): 10 µM unless noted

For test [1], the system named is SR leukemia.
Test [2] concerns RPMI-8226 leukemia.
In test [3] the test system is OVCAR-8 ovarian.
For test [4], the system named is OVCAR-5 ovarian.
The subject of test [5] is OVCAR-4 ovarian.
The test system of test [6] is SK-OV-3 ovarian.
Test [7] deals with IGROV1 ovarian.
Test [8] deals with OVCAR-3 ovarian.
Test [9] concerns HS 578T breast.
Test [10] relates to NCI/ADR-RES ovarian.

Consider `C#COc1cccc(Nc2c(C#N)cnc3ncc(NC(=O)CCl)cc23)c1`, for which the growth in test [1] was 10.2% [6.25 µM]; in test [2], -18.2% [6.25 µM] (active); in [3] it was 32.2% [6.25 µM]; in test [4] it was 42.9% [6.25 µM]; in [5], 54.5% [6.25 µM]; in test [6] it was 60.4% [6.25 µM]. For the same compound, the growth in [7] is 14.1% [6.25 µM]; in [8], 7.58% [6.25 µM] (active); in [9] it was 66.8% [6.25 µM]; in test [10], 76.5% [6.25 µM].

As to `COc1cc(C2c3cc(OC(C)=O)c(OC)cc3CC3C(=O)OCC32)ccc1OC(C)=O` (stereo not given), the growth in test [1] was 108%; in test [2], 93.1%; in test [3] it was 111%; in test [4] it was 93.9%; in test [5], 99.2%; in test [6], 111%. The growth was 111% in test [7], 121% in test [8], 123% in [9] and 106% in test [10].

As for `O=C(Nc1ccccc1O)c1ccc(CNC(=O)c2sccc2Nc2ccnc(C(F)(F)F)c2)cc1`, the growth was 36.2% in test [1]; 24.3% in test [2]; 35.8% in test [3]; 45.6% in test [4]; 48.3% in test [5]; 57.2% in test [6]. For the same compound, the growth is 41% in test [7], 41.3% in test [8], 14.6% in test [9] and 24.1% in test [10].

As for `Cn1c(I)c(C#CCO[Si](C)(C)C(C)(C)C)c(=O)[nH]c1=O`, the growth in test [1] is -11.3% (active); in test [2], 84.8%; in [3] it was 94.8%; in test [4], 102%; in test [5], 80%; in test [6], 105%. The growth is 81.4% in test [7], 75.4% in test [8], 106% in [9] and 102% in [10].

Regarding `O=C1NC(=C(Cl)Cl)/C(=N\S(=O)(=O)NCc2ccccc2)N1`, the growth was 65.3% in test [1]; 75.6% in test [2]; 94.6% in test [3]; 98.4% in [4]; 108% in [5]; 97.1% in test [6]. Also, the growth in [7] is 102%; in test [8] it was 105%; in test [9] it was 122%; in [10], 109%.

Regarding `CC(=O)N1N=C(c2ccc(Nc3nc(Nc4ccccc4)nc(Nc4ccccc4)n3)cc2)CC1c1ccccc1` (stereo not given), the growth was 62.3% in test [1]; 59.9% in [2]; 82.9% in [3]; 91.9% in test [4]; 96.5% in [5]; 95.5% in [6]. Moreover, the growth is 54.1% in test [7], 88.6% in test [8], 89.3% in test [9] and 84.6% in test [10].

Regarding `COc1cc2ncnc(Nc3ccc(S(=O)(=O)Nc4cc(C)on4)cc3)c2cc1OCCCN1CCN(c2ccc(F)cc2)CC1`, the growth in [1] was 107%; in [2], 114%; in test [3] it was 103%; in test [4], 102%; in test [5], 116%; in test [6] it was 93%. The growth in [7] is 107%; in [8] it was 87.6%; in [9], 90.7%; in test [10], 107%.

Consider `COc1ccc(Nc2nnc(-c3ccc(OC)c(OC)c3)o2)cc1`, for which the growth in test [1] is 86.6%; in [2], 92.1%; in [3], 90.9%; in test [4], 100%; in [5] it was 89.2%; in test [6], 98%. The growth in [7] was 78.7%; in test [8] it was 91.4%; in test [9] it was 94.2%; in test [10], 89.2%.

On to `N#CC1=C(N)Oc2c(sc3c(Br)cccc23)C1c1ccc(Cl)cc1` (stereo not given), for which the growth in test [1] was 4.58% (active); in test [2] it was 12.6%; in [3], 23%; in [4], 26.3%; in test [5], 61.2%; in [6], 27.1%. Further, the growth in test [7] is 27.2%; in test [8] it was 0.89% (active); in test [9], 26.4%; in test [10], 0.969% (active).

As to `O=C(OC(CO)C(=O)NC12CC3CC(CC(C3)C1)C2)c1ccc(Cl)cc1` (stereo not given), the growth in [1] is 84.7%; in test [2] it was 98%; in test [3] it was 100%; in test [4] it was 96.3%; in test [5] it was 101%; in [6] it was 107%. Moreover, the growth is 109% in [7], 115% in [8], 99.5% in test [9] and 107% in test [10].

Take `Nc1ncc(-c2ccc3ncnc(Nc4cccc(Cl)c4)c3c2)cn1`: the growth in [1] was 33.6%; in test [2], 44.5%; in [3] it was 46.8%; in test [4], 26.4%; in test [5], 70%; in [6], -10% (active). For the same compound, the growth is 5.88% (active) in [7], 27.3% in test [8], 16.4% in test [9] and 52.2% in [10].

Take `CN(c1cc2ncc(=O)[nH]c2cc1NC(N)=NCc1ccc(Cl)cc1)C1CCCCC1`: the growth was -22.7% (active) in test [1]; 8.99% (active) in [2]; 70.4% in test [3]; 73.2% in test [4]; 72.7% in test [5]; 84.7% in test [6]. Besides, the growth in [7] is 61.6%; in test [8], 82.3%; in [9] it was 64.2%; in test [10], 115%.

`O=C(Nc1cccc2ccccc12)NC1CC1`: the growth in test [1] is 109%; in test [2] it was 105%; in [3], 101%; in [4] it was 110%; in test [5], 102%; in test [6], 97.1%. Besides, the growth in test [7] was 122%; in test [8], 114%; in [9] it was 108%; in test [10] it was 111%.

`Cc1ccc(C2=Nc3c(N)ncnc3NC(c3cccc(Nc4ccnc5cc(C(F)(F)F)ccc45)c3)C2)cc1` (stereo not given): the growth in test [1] is -19.3% (active); in test [2], -26.6% (active); in test [3], 48.5%; in test [4], 75.2%; in test [5] it was 45.6%; in [6], 46.7%. The growth is 44.7% in [7], 39.2% in test [8], 43.3% in test [9] and 17.4% in test [10].

Consider `CCOC(=O)C/C(=N\Nc1cc(=O)[nH]c2ccc(Br)cc12)C(=O)OCC`, for which the growth was 40.8% in [1]; 83.2% in test [2]; 98.6% in [3]; 99.6% in test [4]; 96.6% in test [5]; 105% in test [6]. In addition, the growth in test [7] was 82.6%; in [8], 100%; in [9], 92%; in test [10], 93.4%.

For `O=C(Nc1ccc(Oc2cccc(Cl)c2)c(Cl)c1)c1cnccn1`, the growth in test [1] was 26.3%; in test [2], 18.1%; in test [3], 28%; in [4], 60.4%; in test [5], 38.9%; in test [6], 83.3%. The growth was 27% in [7], -7.23% (active) in test [8], 18.7% in [9] and 14.8% in test [10].

Take `C[C@@H](CO)[C@@H]1CCC=C2CC[C@]3(C)[C@H](CC[C@@H]4[C@@]5(C)CCCNC(C)(C)[C@@H]5CC[C@]43C)[C@H]21`: the growth in [1] is -29.9% (active); in test [2], -19.8% (active); in test [3], 67.2%; in test [4], 82.9%; in test [5] it was 48.8%; in [6] it was 107%. Moreover, the growth was 71.3% in test [7], 69.8% in test [8], 69.8% in test [9] and 80.9% in [10].

As to `Fc1cnccc1C1CC(c2ccc(N3CCNCC3)cc2)=NN1` (stereo not given), the growth in [1] is 90.4%; in [2], 92.5%; in [3], 95.1%; in test [4], 111%; in test [5], 108%; in [6], 85%. In addition, the growth in test [7] was 68%; in [8], 98.8%; in [9], 89.2%; in test [10], 106%.

`Nc1nc(-c2ccc(Cl)cc2)nc2c1sc(=S)n2-c1ccccc1`: the growth in test [1] was -17.8% (active); in test [2] it was 45.5%; in test [3] it was 32.4%; in test [4], 62.6%; in test [5], -20.1% (active); in test [6], 23.4%. The growth in test [7] was 44.9%; in test [8], 40.2%; in test [9], 19.9%; in test [10] it was 43.8%.

Consider `CNC(=O)c1ccccc1Oc1nc(Nc2cc(OC)c(OC)c(OC)c2)ncc1Br`, for which the growth in [1] was 42.9%; in [2], 73.1%; in test [3] it was 72.2%; in [4], 71.2%; in test [5], 49.5%; in test [6] it was 70.1%. Besides, the growth in test [7] was 46.8%; in test [8], 66%; in test [9], 69.2%; in [10] it was 66.8%.

As for `O=C(O)c1cn(C2CC2)c2cc(N3CCN(C(=O)N(c4ccccc4)c4nc(-c5ccccc5)cs4)CC3)c(F)cc2c1=O`, the growth is -5.43% (active) in [1]; 9.25% (active) in test [2]; 12.5% in test [3]; 6.16% (active) in test [4]; 25.4% in test [5]; -16.2% (active) in test [6]. The growth in [7] was 7.38% (active); in test [8], 3.78% (active); in test [9], 24.5%; in test [10], 2.3% (active).

In the case of `COc1ccccc1CNc1c2ccccc2nc2ccccc12`, the growth in test [1] is 9.9% (active); in [2], 8.12% (active); in test [3], 31.9%; in test [4] it was 49.8%; in test [5], 42.2%; in test [6], 61.4%. Also, the growth is 26.3% in [7], 54.3% in [8], 62% in test [9] and 34.8% in [10].

Take `COc1ccc(/C=C/C(=O)c2cc3c(N)c(C(=O)Nc4cccc5ccccc45)sc3nc2C)cc1`: the growth in test [1] is 44.1%; in test [2], 33.4%; in [3], 81%; in [4] it was 103%; in test [5] it was 88.7%; in [6], 87.7%. Besides, the growth in test [7] is 70.4%; in [8], 22%; in [9], 47.6%; in [10], 58.8%.

In the case of `COc1ccc(-c2noc(C(=O)O)c2-c2cc(OC)c(OC)c(OC)c2)cc1`, the growth in [1] was 10.4%; in test [2], 0.35% (active); in test [3], 30.4%; in test [4] it was 87%; in test [5], 76.7%; in test [6] it was 23.5%. For the same compound, the growth in test [7] was 47%; in [8], 9.65% (active); in test [9], 13.3%; in [10], 27.7%.

Regarding `Cc1cc(C(=O)O)c(C)n1-c1cccc(C(=O)O)c1`, the growth in test [1] was 62.6%; in test [2] it was 107%; in test [3], 73.4%; in [4] it was 66.4%; in test [5], 91.4%; in test [6], 105%. In addition, the growth in [7] was 56.9%; in [8], 121%; in test [9] it was 92.5%; in [10], 72.1%.

On to `CCOC(=O)C1=C(N)Oc2c(sc3c(F)cccc23)C1c1ccc(O)cc1` (stereo not given), for which the growth was 15.3% in [1]; 25.2% in [2]; 44.1% in [3]; 92.4% in test [4]; 38.4% in test [5]; 78.9% in test [6]. Besides, the growth in test [7] was 48.9%; in [8] it was 45.3%; in test [9] it was 31.9%; in test [10], 36.6%.
